HEK293 cAMP ctrl: qHTS Assay for Agonists of the Thyroid Stimulating Hormone Receptor: Activators of Intracellular cAMP Concentrations in Parental HEK 293. Potency, µM (doses to about 57.1 µM), most hits filed as activators. 73,000 tested, 2.5% active. AID 938, 2007. parental HEK293 CNG cAMP sensor, membrane potential fluorescence; also: nearly all actives have a fitted effect of over 55% in size
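Parental HEK 293 cells stably expressing a modified CNG channel (no TSHR) report cAMP rise as membrane depolarization. Membrane potential dye with 100 uM RO 20-1724 was loaded for 60 min at room temperature, then compound added for 30 min; fluorescence read at 590 nm.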
ERK AVP inh: qHTS Assay for Inhibitors of the ERK Signaling Pathway using a Homogeneous Screening Assay. AID 995, 2007. HEK293-V1b, vasopressin-stimulated pERK AlphaScreen. 72,000 tested, 0.99% active. Potency, µM (titrated, usually from 57.5 µM), hits mostly inhibitors; also: nearly all actives have a fitted effect of over 55% in size
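Phosphorylated ERK1/2 detected via AlphaScreen bead proximity in lysates of V1b-expressing HEK293 cells given 25 nM vasopressin for 5 min after 30 min compound exposure (37 °C). AC50 from Hill equation; basal DMSO 0%, vasopressin 100%.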
Caspase-7 inhib: qHTS Assay for Allosteric/Competitive Inhibitors of Caspase-7; recombinant caspase-7, Ac-DEVD-AFC fluorescence rate; P55210; AID 889, 2007; Potency, µM (titrated, usually from 57.5 µM), hits mostly inhibitors; 75,000 tested, 0.02% active; active = well fitted inhibition curve with a large enough effect in the main read-out, with a control signal flat, not every such curve was filed as active; inconclusive = small, poorly fitted or top-dose-only effect, or a change in a side signal
Target sequence (P55210 24-198 limits assumed): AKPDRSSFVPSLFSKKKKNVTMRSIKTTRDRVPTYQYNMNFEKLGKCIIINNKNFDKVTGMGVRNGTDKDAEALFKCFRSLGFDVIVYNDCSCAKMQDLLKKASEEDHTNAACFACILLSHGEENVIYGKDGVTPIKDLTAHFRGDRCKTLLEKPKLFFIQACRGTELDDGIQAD
Target sequence (P55210 207-303 limits assumed): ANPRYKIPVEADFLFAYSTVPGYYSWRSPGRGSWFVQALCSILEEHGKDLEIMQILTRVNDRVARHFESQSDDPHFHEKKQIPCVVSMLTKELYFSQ
Caspase-1 inhib: qHTS Assay for Allosteric/Competitive Inhibitors of Caspase-1; 75,000 tested, 0.03% active; Potency, µM (highest dose often 57.5 µM), actives largely listed as inhibitors; Caspase-1 enzyme, Ac-WEHD-AFC fluorogenic rate; AID 900, 2007
15-hLO inh: qHTS Assay for Inhibitors of 15-hLO (15-human lipoxygenase); Potency, µM (series often up to 57.1 µM), most hits filed as inhibitors; Polyunsaturated fatty acid lipoxygenase ALOX15 (Homo sapiens), P16050; 74,000 tested, 1.4% active; purified 15hLO-1, xylenol orange hydroperoxide absorbance; also: nearly all actives have a fitted effect of over 55% in size
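Compounds were preincubated 15 min at room temperature with 40 nM purified human enzyme (25 mM Hepes pH 7.5, 0.01% Triton X-100); 50 uM arachidonic acid reacted 6 min. Fe-xylenol orange detection, 30 min, absorbance ratio 573/405 nm.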
TSHR ag: qHTS Assay for Agonists of the Thyroid Stimulating Hormone Receptor. 73,000 tested, 0.48% active. Potency, µM (titrated, usually from 57.1 µM), most hits filed as activators. Thyrotropin receptor (Homo sapiens), P16473. HEK293-CNG-TSHR cells (CNG channel as cAMP sensor), membrane potential dye, cAMP; active = well fitted activation curve with a large enough effect in the main read-out, with a control signal flat, not every such curve was filed as active; inconclusive = small, poorly fitted or top-dose-only effect, or a change in a side signal; inactive = no such curve, though single readings can be large or run the other way; reference of the percent scale not stated here;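 also: the control signal comes from parental cells without the receptor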
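HEK 293 cells stably expressing TSHR and a cAMP-gated CNG channel; parental CNG-only cells as counterscreen. Cells preloaded 60 min with membrane potential dye plus 100 uM RO 20-1724, then compound 30 min; fluorescence read at 590 nm.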
Each line names hits and unclear results; the compound was inactive in the other large screens. Rows were chosen to be rich in hits. Some 4.8% of all compounds tested hit in one or more screens of this group. Unless noted, calls follow the shape of the dose curve; as a rule, active = well fitted curve in the direction sought with a large enough effect; inconclusive = small, poorly fitted or top-dose-only effect, or another doubt; inactive = no such curve, though single readings can be large; an effect the other way counts as inactive or inconclusive.

O=C(c1ccccc1)N1CCCC(c2nc3c(nnn3Cc3ccccc3)c(=O)[nH]2)C1 (stereo not given)	none
O=C(c1cc(-c2ccc(O)cc2)on1)N1CCc2ccccc2C1	HEK293 cAMP ctrl 20µM, ERK AVP inh 31.6µM, 15-hLO inh 15.8µM, TSHR ag inconclusive
Cc1cc(C2CCCCC2)n(O)c(=O)c1	HEK293 cAMP ctrl inconclusive, ERK AVP inh inconclusive, TSHR ag inconclusive
COC(=O)c1ccc(COc2ccc3c(C)c(C)c(=O)oc3c2)o1	HEK293 cAMP ctrl 4µM, TSHR ag inconclusive
CCOC(=O)c1c(OCC)[nH]c2c1cc(O)c1ccccc12	ERK AVP inh 25.1µM, 15-hLO inh 7.94µM
CC(=O)OC[C@@H]1O[C@@H](O/N=C2/C[C@@H](O)[C@@H](O)[C@@H]3[C@@H]4C(=O)N(Cc5ccc6c(c5)OCO6)C(=O)[C@H]4CC[C@H]23)[C@H](OC(C)=O)[C@H](OC(C)=O)[C@@H]1OC(C)=O	none
CC(C)[C@@H](CC(=O)N[C@@H]1CCNC[C@H]1C(=O)N[C@H](CC(=O)N[C@@H](CCC(=O)O)CC(=O)O)Cc1c[nH]c2ccccc12)NC(=O)C[C@H](Cc1ccccc1)NC(=O)[C@@H]1CCCC[C@H]1N	none (no result: ERK AVP inh, Caspase-7 inhib, Caspase-1 inhib, 15-hLO inh)
Nc1nonc1-c1nc2ccccc2n1Cc1ccccc1	HEK293 cAMP ctrl 25.1µM, TSHR ag inconclusive
Cc1ccc(-n2c(N)c(-c3nc4ccccc4n3C)sc2=S)cc1	15-hLO inh 3.2µM
CCOc1ccc(CNc2ccc3c(c2)nc(C)n3C)cc1	none
CN(C)c1ccc2c(c1)OC(N)=C(C#N)C2c1cccc(F)c1 (stereo not given)	HEK293 cAMP ctrl 32µM, ERK AVP inh inconclusive, Caspase-7 inhib inconclusive, Caspase-1 inhib inconclusive, 15-hLO inh 13µM, TSHR ag inconclusive
COC(=O)N1CCC2(CC1)CN(C(=O)Nc1ccccc1)C2	none
OC(CNc1nc2ccccc2s1)c1ccccc1 (stereo not given)	ERK AVP inh 25.1µM
COc1ccc(NC(=O)N(CCCN(C)C)Cc2cc3cc(OC)ccc3[nH]c2=O)cc1	none
CCn1c(SCC(=O)c2cc(OC)ccc2OC)nnc1-c1ccncc1	HEK293 cAMP ctrl 25.1µM, TSHR ag inconclusive
c1cncc(-c2nc(N3CCCCCC3)c3ccccc3n2)c1	HEK293 cAMP ctrl 25.1µM, ERK AVP inh 20µM, TSHR ag inconclusive
Cc1occc1-c1nnc(SCC(=O)Nc2ccccc2N2CCCCC2)n1C	HEK293 cAMP ctrl 31.6µM, TSHR ag inconclusive
COc1ccccc1CCn1c(=O)c(-c2ccccc2)nc2cncnc21	HEK293 cAMP ctrl 3.98µM, TSHR ag inconclusive
COc1ccc(Nc2cc(C)nc3ncnn23)c(OC)c1	none
CC(=O)N1CCC2(CCCN(C(c3ccccc3)c3ccccc3)C2)CC1	HEK293 cAMP ctrl 15.8µM, TSHR ag inconclusive
N#CCCn1c(=O)c(-c2ccc(Cl)cc2)nc2cnc(Oc3cccc(Cl)c3)nc21	Caspase-7 inhib inconclusive
Cc1noc(C)c1C(=O)N1CCC2(CCN(Cc3ccncc3)CC2)CC1	none

Compound activity from PubChem.
